Bioassay records from PubChem BioAssay.
An excerpt weighted towards active compounds, which were near 3.5% of everything screened.
TEAD-YAP block – TEAD-YAP interaction inhibition; HEK-TIYL cells, TEAD-Gal4/YAP UAS-luciferase luminescence; inhibition, % at 9.12 µM; 640,000 compounds, 1.4% hits; in the data active means inhibition above about 32%;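 further: 0% = median of test compound wells and 100% = reference inhibitor wells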
GPR151 activ – human GPR151 activation; Q8TDV0; AID 1508602; PathHunter beta-arrestin GPR151 cells, luminescence; 650,000 compounds, 1% hits; activation, % at 11.2 µM; in the data active means activation above about 4.9%;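 further: 0% = median of compound wells and 100% = cells with positive control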
FBW7 activator – human FBW7 E3 ligase activation, primary screen | AlphaScreen FBW7–phospho-cyclin E peptide binding, activator screen | normalized activity (activation), % at 26.1 µM | 650,000 compounds, 0.13% hits; in the data active means normalized activity above about 1.9%;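 further: purified mutant Fbw7 with reduced substrate affinity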
MITF primary – inhibitors of human MITF | O75030 | AlphaScreen MITF homodimerization, bead proximity signal | inhibition, % at 2.6 µM | 650,000 compounds, 0.91% hits | AID 1259374; in the data active means inhibition above about 50%;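 further: 0% = vehicle wells with protein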
Target sequence (O75030 whole entry, looked up): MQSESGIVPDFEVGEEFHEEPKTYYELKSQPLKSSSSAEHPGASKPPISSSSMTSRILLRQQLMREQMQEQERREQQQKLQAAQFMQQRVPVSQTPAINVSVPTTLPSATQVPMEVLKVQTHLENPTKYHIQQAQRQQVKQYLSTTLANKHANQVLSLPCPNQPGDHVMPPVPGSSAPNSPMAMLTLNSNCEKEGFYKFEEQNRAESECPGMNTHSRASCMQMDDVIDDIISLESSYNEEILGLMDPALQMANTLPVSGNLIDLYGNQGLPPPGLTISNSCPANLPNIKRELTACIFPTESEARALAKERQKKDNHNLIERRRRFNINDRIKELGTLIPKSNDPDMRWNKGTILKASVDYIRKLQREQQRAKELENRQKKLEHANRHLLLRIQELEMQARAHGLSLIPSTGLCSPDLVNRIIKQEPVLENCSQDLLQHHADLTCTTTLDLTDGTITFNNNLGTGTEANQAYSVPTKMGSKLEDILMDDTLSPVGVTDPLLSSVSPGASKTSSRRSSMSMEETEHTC
GPR151 conf act – human GPR151 activation, confirmation screen. shares compounds with GPR151 activ. GPR151 PathHunter beta-arrestin cells, luminescence, 90 min; % of EA-reagent control over plate median. activation, % at 11.2 µM. 6,700 tested, under 10 active. AID 1508609;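 active means mean percent activation across replicates above the confirmation screen cutoff of 4.91%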
GPR119 ag – GPR119 activation, counter-screen for GPR151 activators; shares compounds with GPR151 activ; AID 1508611; GPR119 PathHunter beta-arrestin cells, luminescence, 90 min; 0 = compound-well median, 100 = enzyme-acceptor control; 6,700 compounds, 0.3% hits; activation, % at 11.2 µM;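 active means mean percent activation in the counterscreen above 29.09%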;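 further: counterscreen on off-target GPR119 to flag nonselective hits from the GPR151 activator screen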
* marks the source's active call; other numbers are inactive results; / = no result shown.

SMILES	TEAD-YAP block	GPR151 activ	FBW7 activator	MITF primary	GPR151 conf act	GPR119 ag
CC(NC(=O)CCn1c(=O)[nH]c2ccsc2c1=O)C12CC3CC(CC(C3)C1)C2 (centres undefined)	6.2	12.0*	-0.1	2.5	0.4	13.1
CCN(CC)S(=O)(=O)c1ccc(N/N=C/c2ccc(O)c(OC)c2)nc1	-5.8	1.6	-0.1	7.5	/	/
CCOC(=O)c1sc(NC(=O)c2sc3nc4ccc(C)cc4cc3c2N)nc1C	-2.2	-0.6	0.1	9.5	/	/
Cc1cc(=O)n2nc(N3CCCC3C(=O)NCCCN3CCCCC3)sc2n1 (centres undefined)	-1.7	5.0*	0.1	5.2	1.1	-12.9
COc1ccc(N2C3=C(C(=O)CC(C)(C)C3)C(c3ccccc3)C3=C2c2ccccc2C3=O)cc1 (centres undefined)	-6.4	5.6*	0.0	-8.0	0.2	-5.0
COc1ccc(N2C(=O)c3ccc(C(=O)Nc4cccc(C(=O)O)c4)cc3C2=O)cc1	11.3	0.7	0.1	-11.8	/	/
COc1ccc(CCNC(=O)CCc2nc3cccnc3n2-c2ccccc2)c(OC)c1	3.9	5.1*	0.0	-0.9	-0.4	0.5
Clc1ccc(-n2cc(-c3ccccc3)c3c(NCCCN4CCOCC4)ncnc32)cc1	2.8	-0.3	0.0	3.5	/	/
Cc1cccc(-n2c(O)c(/C=N/n3cnnc3)c(=O)[nH]c2=O)c1	-1.3	5.3*	-0.1	-2.3	-0.4	-2.6
COc1cccc(OC)c1C(=O)N1CCN(c2ccc(F)cc2)CC1	0.1	-0.7	-0.3	4.5	/	/
NC(=O)COc1ccc(/C=N/NC(=O)c2ccc(CN3CCOCC3)cc2)cc1	1.9	5.7*	0.0	6.1	0.4	5.6
CCn1c(SCC(=O)NCc2cccs2)nnc1-c1cccs1	20.7	6.9*	0.1	4.9	-0.4	-0.5
CCOc1cc(C2C(C#N)=C(N)Oc3n[nH]c(-c4ccc(OC)cc4)c32)cc([N+](=O)[O-])c1OC(=O)c1cccs1 (centres undefined)	5.7	0.2	-0.1	-2.2	/	/
CN1CCN(c2ccc(NC(=O)NC(=O)c3ccccc3F)cc2Cl)CC1	-39.5	1.2	-0.1	0.9	/	/
CCOc1ccc(S(=O)(=O)N(CC(=O)NCCSc2ccccc2)c2ccccc2)cc1	7.2	5.7*	-0.1	2.8	1.9	20.8
Cc1ccc(-c2noc(-c3ccco3)n2)cc1	-6.9	-5.0	-0.2	-0.1	/	/
CC(C)C(=O)Nc1ccc(NC(=O)c2ccccc2Cl)nc1	-38.6	6.9*	0.0	2.3	1.0	9.1
O=[N+]([O-])c1ccccc1CN1CCCCCCC1	-2.3	-1.2	0.0	24.3	/	/
Cc1ccc(C2(C(=O)N3CCC4(CC3)NC(=O)c3ccccc3O4)CC2)cc1	2.7	5.6*	-0.1	-10.5	0.1	0.4
Fc1ccc(C(c2nnnn2Cc2ccco2)N2CCN(C3CCCCC3)CC2)cc1 (centres undefined)	-5.7	0.6	-0.1	-3.0	/	/
CCCCC(=O)Nc1cccc(NC(=O)COc2ccc([N+](=O)[O-])cc2)c1	1.3	10.9*	-0.1	9.2	-0.5	7.2
CCN(CC(=O)NC1CCCCCC1)S(=O)(=O)c1ccc(C)cc1	-5.8	5.4*	0.1	-0.5	2.4	1.9
COC(=O)c1ccc(N2N=C(C)/C(=C/c3ccc(C)s3)C2=O)cc1	1.8	-0.5	0.1	-2.7	/	/
O=C1CN(c2ccc(Cl)cc2)S(=O)(=O)c2ccccc2N1	-6.0	5.6*	0.0	1.9	0.6	-2.9
COc1ccccc1N/C(N)=N/c1nc(C(F)(F)F)cc(=O)[nH]1	7.2	5.1*	-0.1	-8.6	-0.9	-7.6
SMILES	TEAD-YAP block	GPR151 activ	FBW7 activator	MITF primary	GPR151 conf act	GPR119 ag
COCCCNC(=O)CN(c1cc(Cl)ccc1C)S(C)(=O)=O	-5.8	-0.8	0.1	6.7	/	/
CCOc1ccc(-c2cnc(N)n2C)cc1	-4.3	5.4*	-0.4	11.1	1.2	7.0
O=C(O)c1ccc(C(=O)O)c(-c2ccccc2)c1	2.9	0.3	0.0	8.2	/	/
Cc1ccc(Nc2nnc(SCC(=O)N3CCCC3)s2)cc1	1.6	5.6*	0.2	-17.1	-0.3	-11.9
Cc1cc(C(=O)Nc2ccc(Br)cn2)ccc1[N+](=O)[O-]	-24.3	0.9	-0.1	-3.0	/	/
COc1cccc(COC(=O)Nc2ccc(-c3cn[nH]c3)cc2OCCN(C)C)c1	-11.2	0.4	0.6	14.5	/	/
Clc1ccc2nc(CSc3nncn3-c3ccccc3)cn2c1	0.7	5.1*	-0.1	1.3	0.1	5.9
CCOCCCNC(=S)N1CCC(NC(=O)c2ccc(C)cc2)CC1	-1.2	1.1	-0.1	0.8	/	/
Cn1c(=O)c2c(nc(NN)n2Cc2ccccc2)n(C)c1=O	2.6	6.8*	-0.1	6.0	-0.6	-6.7
CC(C)C[C@H](O)C(=O)N1CCN(c2ccc3[nH]ncc3c2)CC1	-8.2	5.0*	-0.4	8.4	0.5	12.9
O=C(Cn1cc2c(n1)CCCC2)NCCCN1CCCCC1	2.2	0.7	0.8	0.2	/	/
Cn1cc(CN2CCN(CCc3ccccc3)C(CCO)C2)c2ccccc21 (centres undefined)	-4.3	-0.4	-0.2	2.9	/	/
CC(O)CC(=O)N1CCc2cc(S(=O)(=O)N(C)C)ccc21 (centres undefined)	-1.4	5.3*	0.0	3.9	0.1	-8.7
CCOC(=O)CC(C(C)C)N(Cc1ccc(Cl)c([N+](=O)[O-])c1)S(=O)(=O)c1ccc(Cl)cc1 (centres undefined)	-7.7	9.1*	0.0	9.2	-0.9	-10.2
CCOc1ccc(C(=O)Nc2ccc(S(=O)(=O)NC(C)(C)C)cc2)cc1OCC	2.3	5.9*	0.1	24.3	1.0	-3.9
COc1cc(CN2CCN(Cc3ccccc3F)CC2)cc(OC)c1O	6.2	-1.3	0.0	1.4	/	/
Cc1ccc(C(=O)NN=C2CC(C)(C)NC(C)(C)C2)cc1	-19.1	1.1	-0.1	-3.6	/	/
COc1cc(/C=C2/N=C(c3ccc(C)c([N+](=O)[O-])c3)OC2=O)ccc1OC(C)=O	-6.8	-0.8	0.3	8.1	/	/
O=C(Nc1ccc(Cl)cc1)C1CC(=O)N(CCOC23CC4CC(CC(C4)C2)C3)C(=Nc2ccccc2)S1 (centres undefined)	-2.5	1.3	0.0	-0.1	/	/
CC(C)(C)NC(=O)NC(=O)COC(=O)Cc1ccc(Cl)c(Cl)c1	-1.4	7.2*	-0.1	1.3	-0.2	-1.6
Oc1ccc2ncccc2c1C(Nc1ccccn1)c1ccco1 (centres undefined)	5.8	30.7*	0.1	7.9	1.9	13.7
CN(c1ccc(C(=O)N2CCCC2)cc1)S(=O)(=O)c1ccc(Cl)cc1	0.6	6.6*	0.1	9.9	-0.9	-15.5
O=CN1CCn2c3c(c(=O)c4cc(C5CCCCC5)ccc42)CCC31 (centres undefined)	-13.5	7.3*	-0.2	11.4	-0.3	-5.5
